GPT2 inh – Primary qHTS assay for inhibitors of Glutamate pyruvate transaminase 2 (GPT2); Alanine aminotransferase 2 (Homo sapiens), Q8TD30; Recombinant GPT2, coupled pyruvate oxidase/HRP Amplex Red fluorescence; Potency, µM (doses to about 57.7 µM), without a hit: at the highest dose activity change, negative = inhibition, usual class: inhibitors; 0.25% of 100,000 active; note: nearly all actives have a fitted effect of over 60% in size
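Fluorescence of coupled pyruvate oxidase/HRP/Amplex Red system (50uM Amplex, 30 min, dark) reports pyruvate formed by GPT2. Enzyme reaction: 10ng/uL GPT2, 2mM L-alanine, 250uM a-KG, 30 min room temperature, pH 7.5; 50uM AOA control.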
3T3 cytotox – Cytotoxic Profiling in NIH 3T3 Cell Line of Diverse Libraries Using Quantitative High-Throughput Screening | 4.3% of 94,000 active | Potency, µM (top dose mostly 96.7 µM), without a hit: at the highest dose activity change, negative = cytotoxicity, actives largely listed as inhibitors | AID 1345082, 2018 | NIH 3T3 viability, CellTiter-Glo ATP luminescence, 48-72 h; note: nearly all actives have a fitted effect of over 55% in size
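Viability of NIH 3T3 cells after 48 or 72 hr compound treatment at 37 °C was assessed by CellTiter-Glo, with luminescence imaged following a 10 min room-temperature step.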
NPR1 antag – Natriuretic polypeptide receptor (hNpr1) antagonism - Primary qHTS; HEK293 hNpr1 GloSensor cGMP, ANP-stimulated luminescence; Potency, µM (doses to about 46.3 µM), for the others: at the top dose activity change, negative = inhibition, actives largely listed as inhibitors; Atrial natriuretic peptide receptor 1 (Homo sapiens), P16066; 1.6% of 76,000 active; AID 1347048, 2019; calls by dose curve; note: nearly all actives have a fitted effect of over 60% in size
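Compound pre-incubated 30 min at room temperature on GloSensor-loaded HEK293 cells stably carrying hNpr1 and the pGS-40F cGMP biosensor. Stimulation uses hNppA at 0.1 nM final; luminescence is taken at baseline and 20 min post-agonist.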
HEK293 tox – Cytotoxic Profiling in HEK 293 Cell Line of Diverse Libraries Using Quantitative High-Throughput Screening. HEK 293 viability, ATP luminescence (CellTiter-Glo), 48-72 h. 6.6% of 94,000 active. Potency, µM (series often up to 115 µM), without a hit: at the highest dose activity change, negative = cytotoxicity, usual class: inhibitors. AID 1345083, 2018; note: nearly all actives have a fitted effect of over 60% in size
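Viability of HEK 293 cells, plated at 250 cells/well, was judged by cellular ATP after compound treatment for 48 or 72 hr. Luminescence was imaged 10 min after CellTiter-Glo addition at room temperature.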
Luciferase inh – Firefly luciferase inhibition profiling of diverse chemical library using quantitative high-throughput screening; Luciferin 4-monooxygenase (Photinus pyralis), P08659; Potency, µM (titrated, usually from 115 µM), actives largely listed as inhibitors; purified P. pyralis luciferase, luminescence, biochemical; AID 1347043, 2019; 2.5% of 76,000 active; note: nearly all actives have a fitted effect of over 65% in size
Target sequence (P08659 whole entry, looked up): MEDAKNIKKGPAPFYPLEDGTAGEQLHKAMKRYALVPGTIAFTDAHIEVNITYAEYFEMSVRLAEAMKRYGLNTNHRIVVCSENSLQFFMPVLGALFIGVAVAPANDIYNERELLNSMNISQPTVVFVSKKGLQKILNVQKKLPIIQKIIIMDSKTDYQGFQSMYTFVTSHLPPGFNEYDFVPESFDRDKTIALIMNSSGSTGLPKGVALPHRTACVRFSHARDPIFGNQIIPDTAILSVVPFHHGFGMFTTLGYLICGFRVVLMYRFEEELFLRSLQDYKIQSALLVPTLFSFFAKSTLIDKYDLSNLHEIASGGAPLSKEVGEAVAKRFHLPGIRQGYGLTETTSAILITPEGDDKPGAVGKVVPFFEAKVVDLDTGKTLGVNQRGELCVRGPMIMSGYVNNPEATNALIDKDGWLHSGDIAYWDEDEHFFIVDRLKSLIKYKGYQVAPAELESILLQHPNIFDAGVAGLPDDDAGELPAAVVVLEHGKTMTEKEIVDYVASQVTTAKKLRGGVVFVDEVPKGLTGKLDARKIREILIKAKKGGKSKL
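Purified P. pyralis luciferase (10nM final) in 50mM Tris acetate pH 7.5, 10mM Mg acetate, 0.01% Tween-20, 0.05% BSA with 10uM D-luciferin and 10uM ATP. Compounds titrated qHTS. Luminescence imaged on CCD.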
* = called active by the depositor; i = inactive; ? = inconclusive; / = no result shown; ! = not confirmed by another sample; [ ] = dose if it differs, or a comment. The list is not random: actives were taken first. Their share in the collection is about 10%. Unless noted, calls come from the whole dose curve; as a rule, active = well fitted curve in the direction sought with a large enough effect; inconclusive = small, poorly fitted or top-dose-only effect, or another doubt; inactive = no such curve, though single readings can be large; an effect the other way counts as inactive or inconclusive. % is set by controls: 0 for no effect and ±100 for the full control effect; potency is the fitted concentration of half-maximal effect.

SMILES | GPT2 inh | 3T3 cytotox | NPR1 antag | HEK293 tox | Luciferase inh
COc1ccc(N2C(=O)CSC23CCN(C(=O)Nc2ccc([N+](=O)[O-])cc2)CC3)cc1 | 1% | ? | -4% | 25µM* | i
COCCN1CCOc2nc(-c3ccc(Oc4ccccc4)cc3)ncc2C1=O | -11%[88.5 µM] | ? | 22µM* | 56µM* | 22µM*
CC1=C[C@@H](CNC(=O)C2CC2)[C@H](C(C)C)C[C@H]1Cc1nnc(-c2ccccc2F)o1 | -9%[88.5 µM] | 100µM* | -27%[70.6 µM] | 63µM* | i
COc1ccccc1-c1cccc(CN2CCC(NC(C)=O)CC2)c1 | i | ? | / | -26% | /
NC(=O)NCC(=O)N1CCCC(c2cc(N3CCOCC3)ncn2)C1 (stereo not given) | -4% | -3% | 9% | 3% | i
COc1cccc(Nc2ncc3c(n2)C(C)(C(=O)NCCCn2ccnc2)CC3)c1 (stereo not given) | 0%[88.5 µM] | 25µM* | 1%[70.6 µM] | ? | i
COc1cccc([S+](=O)([O-])N2CCC3CC(=O)NCCC3C2)c1 (stereo not given) | -4% | i | / | i | /
CCC1(N2CCN(C(=O)NCc3cccc(F)c3)CC2)CCN(C(=O)C(C)C)C1 (stereo not given) | -6% | -10% | 1% | 0% | i
COc1cc(-c2nc(-c3c(C)noc3C)cc3c2cc(C)n3CCN(C)C)ccn1 | -2%[88.5 µM] | ? | 3%[70.6 µM] | 71µM* | i
Cc1ccccc1N1CCN(C(=O)c2cc3cn(C4CC4)cc3s2)CC1 | ? | ? | -18% | 79µM* | i
CCN1CCN(C(=O)c2cc(-c3cccc(C(F)(F)F)c3)nc3c2cnn3C)CC1 | 1% | 32µM* | / | ? | /
O=C(C1CCc2nnc(-c3ccc(Cl)cc3Cl)n21)N1CCCC1 (stereo not given) | -3% | ? | / | 3% | /
c1cc(-c2cc(-c3ccncc3)c3cncn3c2)cc(N2CCOCC2)c1 | i | 22µM* | -13%[70.6 µM] | ? | i
COCC1CN(Cc2cccc(C(F)(F)F)c2)CC12CCNCC2 (stereo not given) | -3% | ? | 2% | 89µM* | i
Cc1cccc(C(=O)N2CCCC(c3noc(COc4ccccc4F)n3)C2)c1 (stereo not given) | i | ? | -24% | ? | i
Cc1ccc(CN2CCC(c3nnc(CN(C)C)n3C3CC3)CC2)o1 | -17% | -14% | 7% | -1% | i
O=C(c1ccncc1)N1CCC(c2nc(-c3cccnn3)no2)CC1 | 2% | i | -1% | -3% | i
COc1ccc(F)cc1-c1cccc(C(=O)NCCNC(=O)c2cccc(Cl)c2)c1 | 3% | ? | / | 20µM* | /
COc1ccc(Cn2c(C3CCN(C(=O)c4cccs4)CC3)n[nH]c2=O)cc1 | -2% | -9% | -2% | 7% | i
Cc1nc(-c2c3n(c(=O)n(CC(=O)NCc4ccc(F)cc4)c2=O)CCCCC3)no1 | -12% | i | 0% | -3% | i
O=C(NCc1ccc(F)c(F)c1)c1ccc2nnc(-c3cc(C(F)(F)F)cc(C(F)(F)F)c3)n2c1 | 0% | ? | / | ? | /
COc1ccc(-c2ccc3ncc(Nc4cccc(C(F)(F)F)c4)n3n2)cn1 | ? | ? | -30%[70.6 µM] | 45µM* | i
O=C1CCN(S(=O)(=O)c2ccc3c(c2)CCC3)CCCC(c2nc(-c3cccnc3)no2)CCN1 (stereo not given) | -11% | ? | 3% | 35µM* | i
Cc1noc(C)c1-c1cc2cc(CO)oc2c(-c2cccc(OC(C)C)c2)n1 | -20%[88.5 µM] | ? | -15%[70.6 µM] | 89µM* | i
Cc1ccccc1NC(=O)c1ccc2c(c1)OCCN(CCC(F)(F)F)C2 | i | ? | -1%[70.6 µM] | ? | i
SMILES | GPT2 inh | 3T3 cytotox | NPR1 antag | HEK293 tox | Luciferase inh
Cc1nn(-c2ccc(C(C)C)cc2)c(C)c1[C@@H]1C=C[C@@H](NC(=S)NC2CCCCC2)C1 | 3% | ? | -14% | ? | 10µM*
Cc1ccc(C(=O)NC2CCCN(Cc3ccc(-c4cc(C)cc(C)c4)cc3)C2)cc1 (stereo not given) | -18% | -18% | / | -19% | /
N[C@@H]1CCN(Cc2ccccc2OCc2ccc(Cl)cc2)C[C@H]1O | i | 28µM* | 0% | 22µM* | i
CC(C)(O)CN1CCC(=O)N(C/C=C/c2ccccc2)CCc2ccccc21 | -15%[27.3 µM] | -30%[46.1 µM] | / | ? | /
COc1cccc(CN2CCNc3cnc(-c4ccccc4)cc3C2)c1 | -4%[88.5 µM] | ? | -16%[70.6 µM] | 89µM* | i
O=C(NCc1ccccn1)C1c2ccccc2C(=O)N(C2CCCCC2)C12CCCCC2 (stereo not given) | -6% | ? | -1% | 25µM* | i
Cc1nc2cccnc2n1CC1CCCN(S(=O)(=O)c2cccc(Br)c2)C1 (stereo not given) | i | ? | ? | 45µM* | i
O=C(c1ccc(F)cc1)C1CCN(CCn2c(=O)[nH]c3ccccc3c2=O)CC1 | 4% | / | / | / | /
CC(=O)Nc1ccc(-c2ccc(=O)n3c2[C@@H]2C[C@@H](CN(C(=O)Nc4cccc(C#N)c4)C2)C3)cc1 | 1% | 3% | 4% | 32µM* | i
Cc1nn2c(c1-c1ccccc1-c1ccccc1)N(C(=O)c1cccnc1)CCC2 | -16%[88.5 µM] | ? | -9%[70.6 µM] | -28%[172 µM] | i
CCOC1CCOC2(CCN(C(=O)c3n[nH]c4ccccc34)CC2)C1 (stereo not given) | -6% | -15% | -1% | 9% | i
O=C(Nc1ccccc1)c1cnc(-c2ccc(F)cc2)nc1-c1ccncc1 | i | ? | -22% | 15% | i
Cc1ccc(S(=O)(=O)N2CCCC(Cn3c(C)nc4cccnc43)C2)cc1 (stereo not given) | 1% | ? | -19% | ? | i
N#Cc1cccc(CN2CCc3c(n(Cc4cccnc4)n(CCc4ccccc4)c3=O)C2)c1 | -5% | ? | -2% | ? | i
O=C(c1cc2n(n1)CC(c1ccc3c(c1)OCO3)OC2)N1CCCCC1 (stereo not given) | i | 40µM* | -7% | 35µM* | i
COc1ccc(-c2nnc3ccc(N4CCN(C(C)=O)CC4)nn23)nc1 | -28%[88.5 µM] | ? | -8%[70.6 µM] | -4%[172 µM] | i
CN1CCC(NC(=O)C2CCC(=O)N(Cc3cccc(C(F)(F)F)c3)C2)CC1 (stereo not given) | 2% | -14% | 5% | 2% | i
Cc1ccc(-n2nc(C)c([C@@H]3C=C[C@@H](N)C3)c2C)cc1Cl | i | 28µM* | 3%[70.6 µM] | 40µM* | 71µM*

High-throughput results deposited in PubChem by National Center for Advancing Translational Sciences (NCATS).
